From article PMC5540273 (PLoS ONE, 2017)

system: MARK2
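Also: kd values determined as follow-up on hits from a single-replicate KINOMEscan panel screen.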

Row | SMILES | Kd [nM]
1 | O=c1cc(N2CCOCC2)nc2n(Cc3cccc(Cl)c3)ccn12 [GSK2296823] | > 10000
2 | CCn1c(-c2ccncc2)nc2cnccc21 [SB-735216] | > 10000
3 | Cl.Cn1ccc(-c2cccc(Nc3ccnc4cc(-c5nccs5)ccc34)c2)n1 [GW525701] | > 10000

system: T1, MEK5
T1 construct: gene MAP2K5

Row | SMILES | Kd [nM]
4 | CS(=O)(=O)CCNCc1ccc(-c2ccc3ncnc(Nc4ccc(OCc5ccccc5)c(Cl)c4)c3c2)o1.Cl [GW574783] | 1000
5 | O=C(Nc1n[nH]c2nc(-c3ccco3)c(Br)cc12)c1ccc(CN2CCCC2)cc1.O=C(O)[C@H](O)[C@@H](O)C(=O)O [SB-742352] | 550
6 | CCc1nc(-c2cccc(N(C)S(=O)(=O)c3ccccc3)c2)c(-c2ccnc(Nc3ccc(N4CCN(C(C)=O)CC4)nc3)n2)s1 [GSK1645895] | 7
7 | Cl.c1ccc(Cn2ncc3cc(Nc4ncnc5ccccc45)ccc32)cc1 [GW273749] | 90
8 | Cn1ccc2ncnc(Nc3ccc(Oc4cccc(Cl)c4)c(Cl)c3)c21 | 25
9 | OCCOCCn1ccc2ncnc(Nc3ccc(Oc4cccc(Cl)c4)c(Cl)c3)c21 | 200
10 | Cl.c1ccc(Cn2ccc3cc(Nc4ncnc5ccccc45)ccc32)cc1 [GW275568] | 770
11 | Oc1ccc2ncnc(Nc3ccc(OCc4ccccc4)cc3)c2c1 [GI262866] | 82
12 | COc1cc2ncnc(Nc3ccc(OCc4ccccc4Br)c(Cl)c3)c2cc1OC.Cl [GI261590] | 98
13 | O=C(CCO)NCCn1ccc2ncnc(Nc3ccc(Oc4cccc(C(F)(F)F)c4)c(Cl)c3)c21 | 15
14 | COc1cc2c(Nc3cccc(NC(=O)c4ccccc4)c3)ncnc2cc1OCCCN1CCOCC1 [GSK223810] | 940
15 | CC(=O)Nc1n[nH]c2ncc(-c3ccccc3)cc12 [SB-548492] | 290
16 | COc1ccc(-c2oc3ncnc(N)c3c2-c2ccc(OC)cc2)cc1 [SB-589132] | 3000
17 | Cl.Cn1ccc(-c2cccc(Nc3ccnc4cc(-c5nccs5)ccc34)c2)n1 [GW525701] | 960
